A selection: hits, their analogues and other compounds. The true share with any hit is near 2.6%.
DRV1 agonist: GPR32 (DRV1) agonism, beta-arrestin recruitment | AID 1346428 | O75388 | activation, % at 76.9 µM | CHO-K1 GPR32 beta-arrestin PathHunter luminescence, 90 min; zero percent set by DMSO-only wells | 48,000 compounds, 2.5% hits;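 active = activation of at least 60% and not above a set upper limit, about 1 call in 100 departs from these limits; inconclusive = activation of 40% to 60%, or above that upper limit; inactive = activation under 40%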
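Luminescent readout of beta-Gal complementation quantifies ligand-induced beta-arrestin association with GPR32 in CHO-K1 cells; 90 min compound incubation at 37 °C, detection 1 h at room temperature.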
B2AR arrestin ag: agonists recruiting beta-arrestin to human beta2-adrenergic receptor; P07550; Potency, µM (top dose mostly 46.1 µM), actives largely listed as activators; AID 1347077; HTLA Tango cells, beta-arrestin recruitment, luciferase luminescence, 18 h; 44,000 tested, under 10 active
Target sequence (P07550 whole entry, looked up): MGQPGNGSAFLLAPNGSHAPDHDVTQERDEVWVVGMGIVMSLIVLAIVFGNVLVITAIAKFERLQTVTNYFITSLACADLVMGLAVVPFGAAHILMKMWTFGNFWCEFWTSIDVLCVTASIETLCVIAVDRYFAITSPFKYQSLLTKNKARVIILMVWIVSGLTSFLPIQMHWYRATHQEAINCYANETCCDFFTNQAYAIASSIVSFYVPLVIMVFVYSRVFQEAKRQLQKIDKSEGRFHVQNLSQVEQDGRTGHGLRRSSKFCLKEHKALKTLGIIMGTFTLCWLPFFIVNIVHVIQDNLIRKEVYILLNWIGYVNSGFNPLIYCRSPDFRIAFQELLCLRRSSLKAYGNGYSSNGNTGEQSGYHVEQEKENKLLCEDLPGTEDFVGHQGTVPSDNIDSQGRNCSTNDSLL
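Tango cells expressing recombinant beta2-AR and beta-arrestin were treated with compounds (up to 46 microM titration) in DMEM with 1% FBS for 18 hr at 37 degrees C. Beta-arrestin recruitment drove tTA-dependent luciferase, read by luminescence; curves were fitted and classed.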
GALC G270D act: galactocerebrosidase G270D activity enhancement, cell-based. AID 1159614. Potency, µM (top dose mostly 57.5 µM), actives largely listed as activators. P54803. 145M-Twi-hGALC-G270D cells (Twitcher mouse brain line with human GALC G270D), HMU-beta-Gal fluorescence, 48 h. 45,000 compounds, 0.1% hits; note: nearly all actives have a fitted effect of over 65% in size
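Brain-derived Twitcher mouse 145M-Twi cells stably expressing human GALC-G270D or wild-type GALC, treated live, then residual GALC activity read by fluorescence of HMU-b-Gal substrate (0.1 mM final) in citrate-phosphate buffer pH 5.2 with sodium taurocholate. Signal increase indicates enhancement.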
FH mod: Identification of activators of human fumarate hydratase by quantitative high-throughput screening; Fumarate hydratase, mitochondrial (Homo sapiens), P07954; FH coupled MDH/diaphorase resazurin fluorescence, 15 min; Potency, µM (highest dose often 79.9 µM), hits mostly inhibitors; 54,000 compounds, 0.22% hits; AID 1347055, 2019; note: the screen sought activators but most active calls are inhibition curves; nearly all actives have a fitted effect of over 45% in size
PTAP-TSG101 blk: inhibitors of HIV-1 PTAP binding to human TSG101, validation. Q99816. Fluorescence polarization, FITC-PTAP peptide/Tsg101, 20 min. Potency, µM (doses to about 115 µM), most hits filed as inhibitors. 44,000 tested, under 10 active. AID 1347069
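Fluorescence polarization binding of Tsg101 binding domain (10 uM final) to FITC-labeled PTAP-motif peptide (50 nM final) in HEPES pH 7.5/NaCl/Tween 20/EDTA/TCEP buffer; 20 min at r.t. Actives by curve class, <25 µM, efficacy <60% inhibition.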
GALK inh: inhibits human galactokinase; recombinant GALK, Kinase-Glo ATP luminescence, 1 h; AID 1347072; P51570; Potency, µM (top dose mostly 57.5 µM), usual class: inhibitors; 44,000 tested, under 10 active
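5 nM GALK with 35 µM ATP and 100 µM galactose in HEPES pH 8.0, MgCl2, NaCl, DTT, BSA; 1 h RT reaction, remaining ATP detected by Kinase-Glo Plus luminescence after 10 min; qHTS concentration series.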
Each line names hits and unclear results; the compound was inactive in the other large screens; ! = not active in a repeat. Unless noted, calls come from the whole dose curve; as a rule, active = well fitted curve in the direction sought with a large enough effect; inconclusive = small, poorly fitted or top-dose-only effect, or another doubt; inactive = no such curve, though single readings can be large; an effect the other way counts as inactive or inconclusive.

CCOC(=O)c1cccc(NS(=O)(=O)c2ccc3[nH]c4c(c3c2)CCCC4)c1	DRV1 agonist 82, FH mod inconclusive
O=C(COc1cccc(Cl)c1)N1CCC(c2nc3ccccc3s2)CC1	DRV1 agonist 72, FH mod inconclusive
CCN(CC)C(=O)c1ccc2c(c1)N(Cc1ccc(C(F)(F)F)cc1)C(=O)c1ccccc1S2	DRV1 agonist 87
O=C(/C=C/c1cn(CC(O)CN2CCCCCC2)c2ccccc12)c1ccc(Br)cc1 (centres undefined)	DRV1 agonist 88
CC1=C(/C=C/C(C)=C/C=C/C(C)=C/C(=O)Nc2ccc(O)cc2)C(C)(C)CCC1	DRV1 agonist 84! (no result: B2AR arrestin ag, PTAP-TSG101 blk, GALK inh)
COc1ccccc1CNC(=O)Cn1c(=O)ccc2cc(S(=O)(=O)N3CCC(C)CC3)ccc21	none
COC1CC(O[C@H]2CC[C@@]3(C)C(=CC[C@]4(O)C3[C@H](OC(C)=O)[C@@H](OC(=O)c3ccccc3)[C@]3(C)[C@@H](C(C)=O)CC[C@@]34O)C2)OC(C)C1OC1CC(OC)C(OC2CC(OC)C(OC3OC(C)C(OC4OC(CO)C(O)C(O)C4O)C(OC)C3O)C(C)O2)C(C)O1 (some centres undefined)	none (no result: DRV1 agonist, B2AR arrestin ag, GALC G270D act, PTAP-TSG101 blk, GALK inh)
COC(=O)c1ccc2c(c1)N(CC(=O)Nc1cccc(C(F)(F)F)c1)C(=O)c1ccccc1S2	DRV1 agonist 107
COc1ccc(C(=O)/C=C/c2cn(CC(O)CN3CCCCCC3)c3ccccc23)cc1OC (centres undefined)	DRV1 agonist inconclusive
COc1ccccc1CNC(=O)Cn1c(=O)oc2cc(S(=O)(=O)N3CCC(C)CC3)ccc21	DRV1 agonist 78
CCCCN(C)CC(O)Cn1cc(/C=C/C(=O)c2ccc(C)cc2)c2ccccc21 (centres undefined)	DRV1 agonist 65
O=c1[nH]cnc2c([C@@H]3N[C@H](CO)[C@@H](O)[C@H]3O)c[nH]c12	none (no result: DRV1 agonist, B2AR arrestin ag, GALC G270D act, PTAP-TSG101 blk, GALK inh)
O=C1CC(c2nc(-c3ccccc3)no2)CN1c1ccccc1 (centres undefined)	DRV1 agonist 65
Cc1cccc(NS(=O)(=O)c2ccc3[nH]c4c(c3c2)CCCCCC4)c1	FH mod inconclusive, GALK inh inconclusive
COC(=O)c1ccc2c(c1)N(CC(=O)Nc1ccc(OC)c(Cl)c1)C(=O)c1ccccc1S2	none
CC(=O)c1cccc(NS(=O)(=O)c2cccc(S(=O)(=O)c3ccc(Br)cc3)c2)c1	DRV1 agonist 63
O=C(c1ccc(Br)cc1)N1CCC(c2nc3ccccc3s2)CC1	FH mod inconclusive
COCCn1c2c([n+](Cc3cnccn3)c1C)C(=O)c1ccccc1C2=O	FH mod 22µM (no result: DRV1 agonist, B2AR arrestin ag, GALC G270D act, PTAP-TSG101 blk, GALK inh)
COc1cc(OC)cc(C(=O)Nc2cccc(-c3cn4cccnc4n3)c2)c1	DRV1 agonist inconclusive
COC(=O)C1=CO[C@@H](O[C@@H]2O[C@H](COC(=O)/C=C/c3cc(OC)c(O)c(OC)c3)[C@@H](O)[C@H](O)[C@H]2O)[C@@H]2C(CO)=CC[C@H]12	none (no result: DRV1 agonist, B2AR arrestin ag, GALC G270D act, PTAP-TSG101 blk, GALK inh)
CC(C)(CC(=O)OCC(=O)Nc1ccccc1F)CC1=NS(=O)(=O)c2ccccc2N1	DRV1 agonist 112
Cc1nc2ccccc2c(=O)n1-c1ccc(NC(=O)c2ccccc2[N+](=O)[O-])cc1	DRV1 agonist 68
C[C@@H](NC(=O)/C(C#N)=C/c1ccc(O)c(O)c1)c1ccccc1	none (no result: B2AR arrestin ag, GALC G270D act, FH mod, PTAP-TSG101 blk, GALK inh)
CC(C)(O)c1ccn2c(-c3ccc(F)c(-c4ccc(F)cc4C#N)c3)cnc2c1F	none (no result: DRV1 agonist, B2AR arrestin ag, GALC G270D act, PTAP-TSG101 blk, GALK inh)
CC(=O)c1cccc(NC(=O)CN2C(=O)c3ccccc3Sc3ncccc32)c1	DRV1 agonist 72
O=C(c1ccc(F)cc1)N1CCC(c2nc3ccccc3s2)CC1	DRV1 agonist 64
CC(C)(CC(=O)OCC(=O)Nc1ccc(F)c(Cl)c1)CC1=NS(=O)(=O)c2ccccc2N1	DRV1 agonist 115

High-throughput results: PubChem, National Center for Advancing Translational Sciences (NCATS)
